Experimental data reported in PubChem BioAssay AID1159580 (chemical genetic matrix, 2015).
Several values for one entry are separate records, joined by “and”; a condition that tells them apart may be missing. Equal values may be shown once. In all, about 5,500 compounds went through this assay and about 2,000 (36%) were called active. Not shown: some 18% with an inconclusive outcome. No stated cut-off is given here; in the data, active means normalized growth mostly below about 0.91 (no sharp cut-off); inconclusive means no clear call, values can overlap the other calls; inactive means mostly above about 0.92. The list shows a part of the results.

Experiment: chemical genetic growth profiling, strain panel (AID 1159580);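 further: tested at 20 µM; growth read once vehicle control cultures reached saturation at 30 °C; 1 = growth at the plate median or of vehicle wells; lower values mean less growth of the strain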
Conditions: S. cerevisiae deletion strains, growth OD

Measured: normalized growth

CC(C)(Oc1ccc(CCNC(=O)c2ccc(Cl)cc2)cc1)C(=O)O
inactive: locus YAL013W, strain DEP1, hits give low values 1.02 | locus YAL021C, strain ccr4, hits give low values 0.982 | locus YAL026C, strain drs2, hits give low values 0.985 | locus YAL030W, strain snc1, hits give low values 0.996 | locus YBL061C, strain skt5, hits give low values 0.999 | locus YBR009C, strain hhf1, hits give low values 0.975 | locus YBR021W, strain FUR4, hits give low values 1.02 | locus YBR023C, strain chs3, hits give low values 0.986 | locus YBR171W, strain sec66, hits give low values 0.978 | locus YBR229C, strain ROT2, hits give low values 1.01 | locus YBR231C, strain swc5, hits give low values 1.01 | locus YBR279W, strain paf1, hits give low values 0.972 | locus YCL011C, strain gbp2, hits give low values 0.982 | locus YCL016C, strain dcc1, hits give low values 0.971 | locus YCL029C, strain bik1, hits give low values 1.02 | locus YCL069W, strain vba3, hits give low values 0.988 | locus YCR088W, strain abp1, hits give low values 0.985 | locus YDL005C, strain med2, hits give low values 0.984 | locus YDL035C, strain GPR1, hits give low values 1.04 | locus YDL040C, strain nat1, hits give low values 0.995 | locus YDL074C, strain BRE1, hits give low values 1.01 | locus YDL101C, strain DUN1, hits give low values 1.01 | locus YDL134C, strain PPH21, hits give low values 1.05 | locus YDL185W, strain tfp1, hits give low values 1.02 | locus YDL192W, strain arf1, hits give low values 1.01 | locus YDR001C, strain nth1, hits give low values 0.987 | locus YDR069C, strain doa4, hits give low values 0.968 | locus YDR101C, strain arx1, hits give low values 0.995 | locus YDR137W, strain rgp1, hits give low values 0.988 | locus YDR150W, strain NUM1, hits give low values 1.01 | locus YDR159W, strain sac3, hits give low values 0.939 | locus YDR162C, strain NBP2, hits give low values 1.03 | locus YDR195W, strain ref2 0.993 | locus YDR297W, strain sur2, hits give low values 0.998 | locus YDR318W, strain mcm21, hits give low values 1.02 | locus YDR334W, strain swr1, hits give low values 0.995 | locus YDR335W, strain msn5, hits give low values 0.977 | locus YDR388W, hits give low values 1.01 | locus YDR392W, strain spt3, hits give low values 0.882 | locus YDR502C, strain sam2, hits give low values 1.02 | locus YEL003W, strain gim4, hits give low values 1.01 | locus YEL037C, strain rad23, hits give low values 0.99 | locus YEL061C, strain CIN8 (second series), hits give low values 0.997 | locus YEL061C, strain CIN8, hits give low values 1.01 | locus YER015W, strain faa2, hits give low values 0.995 | locus YER016W, strain bim1, hits give low values 0.971 | locus YER110C, hits give low values 1 | locus YER111C, strain swi4, hits give low values 0.984 | locus YER155C, strain BEM2 (second series), hits give low values 0.975 | locus YER155C, strain BEM2, hits give low values 1.01 | locus YER167W, strain BCK2, hits give low values 1.01 | locus YFR010W, strain ubp6, hits give low values 1.01 | locus YGL078C, strain dbp3, hits give low values 1.02 | locus YGL086W, strain mad1, hits give low values 1.01 | locus YGL167C, strain pmr1, hits give low values 1 | locus YGL173C, strain kem1, hits give low values 1 | locus YGL227W, strain vid30, hits give low values 0.977 | locus YGL240W, strain doc1, hits give low values 0.984 | locus YGL248W, strain PDE1, hits give low values 1.01 | locus YGL253W, strain hxk2, hits give low values 0.994 | locus YGR078C, strain PAC10, hits give low values 1 | locus YGR135W, strain pre9, hits give low values 1.02 | locus YGR252W, strain gcn5, hits give low values 1.02 | locus YHR013C, strain ard1, hits give low values 0.963 | locus YHR027C, strain rpn1, hits give low values 0.986 | locus YHR030C, strain SLT2, hits give low values 1.02 and 0.997 | locus YHR079C, strain IRE1 (second series), hits give low values 1.02 | locus YHR079C, strain IRE1, hits give low values 0.995 | locus YHR094C, strain hxt1, hits give low values 1.01 | locus YHR129C, strain ARP1, hits give low values 1.01 | locus YHR142W, strain chs7, hits give low values 0.999 | locus YHR200W, strain rpn10, hits give low values 1.03 | locus YIL066C, strain RNR3, hits give low values 1.02 | locus YIL073C, strain SPO22, hits give low values 1.15 | locus YIL125W, strain kgd1, hits give low values 1.01 | locus YIR030C, strain dcg1, hits give low values 1.02 | locus YJL092W, strain hpr5, hits give low values 0.996 | locus YJL095W, strain BCK1 (second series), hits give low values 0.983 | locus YJL095W, strain BCK1, hits give low values 1 and 0.972 | locus YJL115W, strain asf1, hits give low values 0.978 | locus YJL129C, strain trk1, hits give low values 0.955 | locus YJL134W, strain LCB3, hits give low values 1.01 | locus YJL154C, strain vps35, hits give low values 0.98 | locus YJL164C, strain tpk1, hits give low values 0.986 | locus YJL166W, strain qcr8, hits give low values 0.992 | locus YJL168C, strain set2, hits give low values 1.01 | locus YJL187C, strain SWE1 (second series), hits give low values 1.01 | locus YJL187C, strain SWE1, hits give low values 0.996 | locus YJR043C, strain POL32, hits give low values 1.02 | locus YJR066W, strain TOR1, hits give low values 0.967
